{
  "source": "PubChem BioAssay (NCATS)",
  "key": {"[1]": {"tested_on": "HEK293", "test": "Cytotoxic Profiling of Annotated Libraries Using Quantitative High-Throughput Screening (AID 1296008); note: potency is the fitted concentration of half-maximal effect; for max response: % is set by controls: 0 for no effect and ±100 for the full control effect", "conditions": "Five cell lines viability, CellTiter-Glo ATP luminescence, 48-72 h; max response: active compounds read low", "method_in_brief": "(§1)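 Compounds were pin-transferred onto cells and incubated 48 or 72 hr at 37 degree Celsius, 95% humidity. CellTiter-Glo was added, plates sat 10 min at room temperature, then ATP-coupled luminescence was imaged as the viability read-out.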"}, "[2]": {"tested_on": "HaCat", "test": "Cytotoxic Profiling of Annotated Libraries Using Quantitative High-Throughput Screening (AID 1296008)", "conditions": "Five cell lines viability, CellTiter-Glo ATP luminescence, 48-72 h; max response: active compounds read low", "method_in_brief": "as §1"}, "[3]": {"tested_on": "NIH3T3", "test": "Cytotoxic Profiling of Annotated Libraries Using Quantitative High-Throughput Screening (AID 1296008)", "conditions": "Five cell lines viability, CellTiter-Glo ATP luminescence, 48-72 h; max response: active compounds read low", "method_in_brief": "as §1"}, "[4]": {"tested_on": "HACAT", "test": "qHTS assay to identify novel small-molecules to repurpose for Merkel cell carcinoma treatment (AID 1296009)", "conditions": "MCC and control cell lines, CellTiter-Glo viability, 72 h; at 44.8 µM (top of the series) unless noted", "method_in_brief": "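Cells exposed to NPC (8-point) and MIPE (11-point) compound dilutions for 72 hr at 37 degree celsius; viability read by CellTiter-Glo luminescence, normalized to no-cell and DMSO in-plate controls.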"}, "[5]": {"tested_on": "KB-3-1", "test": "Cytotoxic Profiling of Annotated Libraries Using Quantitative High-Throughput Screening (AID 1296008)", "conditions": "Five cell lines viability, CellTiter-Glo ATP luminescence, 48-72 h; max response: active compounds read low", "method_in_brief": "as §1"}},
  "note": "Results filed as inconclusive are left out. Active and inactive are the calls of the source. Calls come from the whole dose curve; as a rule, active = well fitted inhibition curve with a large enough effect; inconclusive = small, poorly fitted or top-dose-only effect; inactive = flat fitted curve, though single readings scatter. Note: nearly all actives have a fitted effect of over 60% in size.",
  "data": [
    {"smiles": "CCc1ccccc1OC[C@@H](O)CN[C@H]1CCCc2ccccc21", "values": [
      {"measurement": "Potency", "setting": "[1]", "result": "23.1 µM (active)"},
      {"measurement": "outcome", "setting": "[2]", "result": "inactive"},
      {"measurement": "max response", "setting": "[3]", "result": "-24.4% (inactive)"},
      {"measurement": "outcome", "setting": "[4]", "result": "inactive"}
    ]},
    {"smiles": "Cc1nc(NC(=O)N2CCC[C@H]2C(N)=O)sc1-c1ccnc(C(C)(C)C(F)(F)F)c1", "values": [
      {"measurement": "Potency", "setting": "[1]", "result": "16.4 µM (active)"},
      {"measurement": "Potency", "setting": "[2]", "result": "3.66 µM (active)"}
    ]},
    {"smiles": "C=C[C@@]1(C)C=C2C(=O)C(O)=C3[C@](C)(C(=O)O)CC[C@@H]4C[C@]34[C@]2(O)C(=O)C1", "values": [
      {"measurement": "Potency", "setting": "[1]", "result": "1.8 µM (active)"},
      {"measurement": "Potency", "setting": "[2]", "result": "10.1 µM (active)"},
      {"measurement": "Potency", "setting": "[3]", "result": "3.6 µM (active)"}
    ]},
    {"smiles": "C#Cc1cccc(Nc2nc3cc(C(=O)O)ccc3c3cncnc23)c1", "values": [
      {"measurement": "Potency", "setting": "[1]", "result": "16.4 µM (active)"},
      {"measurement": "Potency", "setting": "[2]", "result": "7.31 µM (active)"},
      {"measurement": "max response", "setting": "[3]", "result": "-50.8% (inactive)"}
    ]},
    {"smiles": "NCC1CCN(c2nccc(-c3ccc4ccccc4c3)n2)CC1", "values": [
      {"measurement": "Potency", "setting": "[1]", "result": "11.6 µM (active)"},
      {"measurement": "Potency", "setting": "[2]", "result": "6.51 µM (active)"}
    ]},
    {"smiles": "Cc1cc(NC(=O)c2cccc(NC(=O)/C=C/CN(C)C)c2)ccc1Nc1nccc(-c2cccnc2)n1", "values": [
      {"measurement": "Potency", "setting": "[1]", "result": "9.2 µM (active)"},
      {"measurement": "Potency", "setting": "[2]", "result": "8.2 µM (active)"},
      {"measurement": "Potency", "setting": "[3]", "result": "18.4 µM (active)"}
    ]},
    {"smiles": "CNC(=O)COC(=O)N1CCC(CCc2ccc(Cl)cc2)CC1", "values": [
      {"measurement": "Potency", "setting": "[1]", "result": "14.6 µM (active)"},
      {"measurement": "outcome", "setting": "[2]", "result": "inactive"},
      {"measurement": "max response", "setting": "[3]", "result": "-13% (inactive)"},
      {"measurement": "outcome", "setting": "[4]", "result": "inactive"}
    ]},
    {"smiles": "COc1ccc(CN2CCN(C(=O)CCNC(=O)c3ccc(C(C)(C)C)cc3)CC2)cc1", "values": [
      {"measurement": "Potency", "setting": "[1]", "result": "7.31 µM (active)"},
      {"measurement": "max response", "setting": "[2]", "result": "3.77% (inactive)"},
      {"measurement": "max response", "setting": "[3]", "result": "3.24% (inactive)"}
    ]},
    {"smiles": "CO[C@H]1C[C@@H]2CC[C@@H](C)[C@@](O)(O2)C(=O)C(=O)N2CCCC[C@H]2C(=O)O[C@H]([C@@H](C)C[C@@H]2CC[C@@H](O)[C@H](OC)C2)CC(=O)[C@H](C)/C=C(\\C)[C@@H](O)[C@@H](OC)C(=O)[C@H](C)C[C@H](C)/C=C/C=C/C=C/1C", "values": [
      {"measurement": "Potency", "setting": "[1]", "result": "0.0073 µM (active)"},
      {"measurement": "max response", "setting": "[2]", "result": "-8.22% (inactive)"},
      {"measurement": "max response", "setting": "[3]", "result": "-0.671% (inactive)"}
    ]},
    {"smiles": "CC(C)CCNC(=O)c1ccc2c(c1)nc(Nc1n[nH]c3ccc(-c4ccccc4OC(F)(F)F)cc13)n2C1CCC(O)CC1", "note": "(stereo unspecified)", "values": [
      {"measurement": "Potency", "setting": "[1]", "result": "9.2 µM (active)"},
      {"measurement": "outcome", "setting": "[2]", "result": "inactive"},
      {"measurement": "outcome", "setting": "[4]", "result": "inactive"}
    ]},
    {"smiles": "Cn1cc(-c2cnn3c(N)c(Br)c([C@@H]4CCCNC4)nc23)cn1", "values": [
      {"measurement": "Potency", "setting": "[1]", "result": "1.16 µM (active)"},
      {"measurement": "Potency", "setting": "[3]", "result": "2.06 µM (active)"}
    ]},
    {"smiles": "COc1cc([C@H]2O[C@H](c3cc(OC)c4c(c3)OCO4)[C@H](C)[C@H]2C)cc(OC)c1OC", "values": [
      {"measurement": "Potency", "setting": "[1]", "result": "0.893 µM (active)"},
      {"measurement": "outcome", "setting": "[2]", "result": "inactive"},
      {"measurement": "outcome", "setting": "[4]", "result": "inactive [at 17.4 µM]"}
    ]},
    {"smiles": "CCCc1cc2c(N3CCN(C4=NCC(C)(C)S4)CC3)ncnc2s1", "values": [
      {"measurement": "Potency", "setting": "[1]", "result": "5.8 µM (active)"},
      {"measurement": "outcome", "setting": "[2]", "result": "inactive"},
      {"measurement": "outcome", "setting": "[4]", "result": "inactive"}
    ]},
    {"smiles": "C=C(NC(=O)C(=C)NC(=O)c1csc(C2=NC3c4csc(n4)C4NC(=O)c5csc(n5)C(C(C)(O)C(C)O)NC(=O)C5CSC(=N5)/C(=C/C)NC(=O)C(C(C)O)NC(=O)c5csc(n5)C3(CC2)NC(=O)C(C)NC(=O)C(=C)NC(=O)C(C)NC(=O)C(C(C)CC)NC2C=Cc3c(C(C)O)cc(nc3C2O)C(=O)OC4C)n1)C(N)=O", "note": "(stereo unspecified)", "values": [
      {"measurement": "Potency", "setting": "[1]", "result": "1.16 µM (active)"},
      {"measurement": "Potency", "setting": "[3]", "result": "4.61 µM (active)"}
    ]},
    {"smiles": "COc1cccc(OCCCN)c1-c1cc(Nc2cnc(C#N)cn2)n[nH]1", "values": [
      {"measurement": "Potency", "setting": "[1]", "result": "0.0103 µM (active)"},
      {"measurement": "Potency", "setting": "[3]", "result": "0.0411 µM (active)"}
    ]},
    {"smiles": "C=C(C)C(=O)O[C@H]1C[C@@](C)(O)C2(O)CCC(C)(/C=C3/OC(=O)C(COC)=C31)O2", "note": "(stereo partly specified)", "values": [
      {"measurement": "Potency", "setting": "[1]", "result": "3.21 µM (active)"},
      {"measurement": "Potency", "setting": "[3]", "result": "10.1 µM (active)"}
    ]},
    {"smiles": "COc1cc2nc(N3CCN(C(=O)c4ccco4)C4CCCCC43)nc(N)c2cc1OC", "note": "(stereo unspecified)", "values": [
      {"measurement": "max response", "setting": "[2]", "result": "4.28% (inactive)"},
      {"measurement": "Potency", "setting": "[5]", "result": "20.6 µM (active)"}
    ]},
    {"smiles": "CN(C)C(=O)NC1(c2ccccc2)CCN(CCC[C@]2(c3ccc(Cl)c(Cl)c3)CCCN(C(=O)c3ccccc3)C2)CC1", "values": [
      {"measurement": "Potency", "setting": "[1]", "result": "16.4 µM (active)"},
      {"measurement": "Potency", "setting": "[3]", "result": "20.6 µM (active)"}
    ]},
    {"smiles": "CN1c2c(nc(N)[nH]c2=O)NC[C@@H]1CNc1ccc(C(=O)N[C@@H](CCC(=O)O)C(=O)O)cc1", "values": [
      {"measurement": "max response", "setting": "[2]", "result": "-4.13% (inactive)"},
      {"measurement": "outcome", "setting": "[5]", "result": "inactive"}
    ]},
    {"smiles": "C[C@H]1CC[C@@]2(OC1)O[C@H]1CC3[C@@H]4CC[C@@H]5C[C@@H](O[C@@H]6O[C@H](CO)[C@@H](O[C@@H]7O[C@H](CO[C@@H]8OC[C@@H](O)[C@H](O)[C@H]8O)[C@@H](O[C@@H]8O[C@H](CO)[C@H](O)[C@H](O)[C@H]8O)[C@H](O)[C@H]7O)[C@H](O)[C@H]6O)CC[C@]5(C)C4CC[C@]3(C)[C@H]1[C@@H]2C", "note": "(stereo partly specified)", "values": [
      {"measurement": "max response", "setting": "[2]", "result": "-10.6% (inactive)"},
      {"measurement": "outcome", "setting": "[5]", "result": "inactive"}
    ]},
    {"smiles": "O=c1[nH]c2cccc(N3CCN(Cc4ccc(-c5ccccc5)cc4)CC3)c2o1", "values": [
      {"measurement": "max response", "setting": "[2]", "result": "-18.1% (inactive)"},
      {"measurement": "max response", "setting": "[5]", "result": "-24.1% (inactive)"}
    ]},
    {"smiles": "O=C(NC1CCN(CCCCC2(C(=O)NCC(F)(F)F)c3ccccc3-c3ccccc32)CC1)c1ccccc1-c1ccc(C(F)(F)F)cc1", "values": [
      {"measurement": "Potency", "setting": "[1]", "result": "11.6 µM (active)"},
      {"measurement": "Potency", "setting": "[3]", "result": "7.31 µM (active)"}
    ]}
  ]
}
